Measurements published in PubChem BioAssay AID588855 (National Center for Advancing Translational Sciences (NCATS), 2011).
Among all 410,000 compounds or so, about 5,000 (1.2%) were called active. Inconclusive results (about 13%) are left out. Calls follow the shape of the dose curve; as a rule, active = well fitted inhibition curve with a large enough effect; inconclusive = small, poorly fitted or top-dose-only effect; inactive = no such curve, though single readings can be large or run the other way. For the sample, actives were picked, then their nearest neighbours and some compounds at random.

experiment: qHTS for Inhibitors of TGF-b; conditions: HepG2 CAGA-GFP TGF-b/SMAD3 reporter, GFP fluorescence, 18 h, TGF-beta stimulated, 500 pg/mL final; series mostly up to 46.1 µM; activity, negative = inhibition: at the top concentration; also: nearly all actives have a fitted effect of over 65% in size
Outline: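 Using HEPG2 CAGA-GFP reporter cells at 1000 cells/well, we pinned test compounds, stimulated with recombinant TGF-beta (500 pg/mL final) and measured total well GFP after 18 h.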
% is scaled to controls: 0 for no effect and ±100 for the full control effect; potency is read from the fitted curve at half-maximal effect.

Compound	activity, negative = inhibition	Potency
COc1ccc(-c2cn3nc(N4CCC(C(=O)Nc5cccc(C)c5C)CC4)sc3n2)cc1	0% (inactive)	–
Oc1ccc(N2CCN(C(=S)NCc3ccccc3)CC2)cc1	-0.832% (inactive)	–
COc1ccc(-c2nc(=N)sn2-c2ccccc2)cc1	-2.14% (inactive)	–
CCC1(C)CC(=O)c2c(ccc3oc(C(=O)Nc4ccc(C(C)=O)cc4)c(C)c23)O1 (stereo unspecified)	3.5% (inactive)	–
CCCc1nn2c(=O)cc(COC(=O)c3ccc(NC(=O)COc4ccc(F)cc4)cc3)nc2s1	-0.265% (inactive)	–
Nc1nc(N)c(N=O)c(N)n1	-18.6% (inactive)	–
Cc1ccc(Cl)cc1NC(=O)CSc1nc2ccccc2nc1Cc1ccccc1	-4.85% (inactive)	–
C=CC[n+]1c(-c2ccc(C)cc2)csc1NNC(=O)Nc1ccccc1	–	11.2 µM (active)
COC(=O)c1sc(-c2ccc(C(C)(C)C)cc2)cc1NC(=O)/C=C/C(=O)O	–	8.91 µM (active)
Cc1ccc(S(=O)(=O)CCC(=O)OCC(=O)N(C)Cc2ccccc2)cc1	-19% (inactive)	–
N=C1C(c2nc3ccccc3[nH]2)=C(O)CN1NC(=O)c1c[nH]c2ccccc12	8.9% (inactive)	–
CCc1ccc(NC(=O)c2nn(-c3ccc(C)cc3)c(=O)n(C)c2=O)cc1	-14.4% (inactive)	–
CCOC(=O)c1c(S(=O)(=O)Nc2cccc(Cl)c2)c(C)n(C)c1C	-1.47% (inactive)	–
O=C1CC(c2ccc(F)cc2F)c2cc3c(cc2N1)OCO3 (stereo unspecified)	-29.4% (inactive)	–
Cc1ccc(CC2(C)C(=O)Nc3ccc(OC(F)(F)F)cc32)cc1 (stereo unspecified)	–	15.8 µM (active)
Cc1nnc(SC(C(=O)Nc2cc(Cl)cc(Cl)c2)c2ccccc2)[nH]c1=O (stereo unspecified)	–	17.8 µM (active)
CC1=Nc2cc(C(=O)NCc3ccc(C)cc3)ccc2Sc2ccc(Cl)cc21	-12.7% (inactive)	–
Cc1ccc(-n2c3nc(=O)[nH]c(=O)c-3cc3c(Cl)cccc32)cc1	8.21% (inactive)	–
COc1cccc(CNc2nccn(-c3ccc(OC)c(OC)c3)c2=O)c1	1.79% (inactive)	–
COc1ccc(NC(=O)CSc2nccn2C2CCCC2)cc1OC	0.0461% (inactive)	–
O=C(NNC(=O)C(O)c1ccccc1)NC1CCCCC1 (stereo unspecified)	20.3% (inactive)	–
O=C(NCCCN1CCOCC1)c1ccc2c(c1)N(Cc1cccc(F)c1)C(=O)c1ccccc1S2	–	11.2 µM (active)

Compound	activity, negative = inhibition	Potency
CCOc1ccc2nc(N(CCCN(C)C)C(=O)c3ccc(C(=O)c4ccccc4)cc3)sc2c1	–	22.4 µM (active)
COc1ccccc1NC(=O)/C=C/C(N)=O	–	12.6 µM (active)
CC(C)C(=O)NC(NC(=S)NC1CCS(=O)(=O)C1)C(Cl)(Cl)Cl (stereo unspecified)	-5.61% (inactive)	–
CCCn1c(C(C)Nc2nc(-c3ccc(C)cc3)cs2)nc2cc(Cl)c(N3CCCCC3)cc21 (stereo unspecified)	-1.73% (inactive)	–
Cc1cccc2sc(N(CCCN(C)C)C(=O)CCS(=O)(=O)c3ccccc3)nc12	–	3.16 µM (active)
Cc1ccc(NC(=O)c2cccnc2C(=O)Nc2ccc(C)cc2)cc1	-10.9% (inactive)	–
COc1ccc(OCCNS(=O)(=O)Cc2ccccc2)cc1	-7.8% (inactive)	–
Oc1c(CN2CCN(c3ccc(F)cc3)CC2)cc(Cl)c2cccnc12	–	7.08 µM (active)
CCOc1ccc(C2C(C(=O)Nc3ccc(Cl)cc3)=C(C)Nc3nc(C(F)(F)F)nn32)cc1 (stereo unspecified)	-20.7% (inactive)	–
CCc1cc2c(cc(C(=O)OC)n2Cc2nc(-c3ccc(C)cc3)oc2C)s1	2.49% (inactive)	–
COc1ccc(C(=O)Nc2ccc(-n3nncc3-c3ccccc3)cc2)cc1OC	13.3% (inactive)	–
Fc1ccc(C(Nc2ccc(Cl)c(C(F)(F)F)c2)c2nnc(-c3ccccc3)o2)cc1 (stereo unspecified)	–	10 µM (active)
Cc1ccc(CN2CC(N3CCC(Cc4ccccc4)CC3)CS2(=O)=O)cc1 (stereo unspecified)	–	14.1 µM (active)
O=C(Nc1cccc2cccnc12)C(F)(F)F	-0.477% (inactive)	–
COc1ccc(C(=O)Nc2nonc2-c2ccc(OC)c(OC)c2)cc1Cl	-18.6% (inactive)	–
O=C(NC1(C(F)(F)F)N=C(c2ccccc2)N(C2CCCCC2)C1=O)c1ccccc1F (stereo unspecified)	0.835% (inactive)	–
CCOc1cc(C2c3c(-c4ccc(Br)cc4)n[nH]c3C(=O)N2c2ccc(Cl)cc2)ccc1O (stereo unspecified)	–	4.47 µM (active)
Cc1c(CNC2CCCCC2)c(C(=O)O)c(C)n1Cc1cccc(Cl)c1	-0.0955% (inactive)	–
NC(c1ccccc1)c1csc(NC(=O)Nc2cccc(C(F)(F)F)c2)n1 (stereo unspecified)	–	12.6 µM (active)
O=C(NC1CCN(Cc2ccccc2)CC1)c1ccc(Cn2c(=O)c3ccccc3n(Cc3cccc(F)c3)c2=O)cc1	-6.31% (inactive)	–
CCOC(=O)c1cnc2c(C)cc(C)cc2c1Nc1ccc(N2CCOCC2)cc1	-6.96% (inactive)	–
COc1ccc(C2C(=O)N(C3CCCCCC3)CC(=O)N2CCc2ccc(Cl)cc2)cc1OC (stereo unspecified)	-0.397% (inactive)	–

Compound	activity, negative = inhibition	Potency
CCc1ccccc1N(C)C(=O)C1CCCN(c2ncnc3onc(-c4ccc(F)cc4)c23)C1 (stereo unspecified)	-7.58% (inactive)	–
CCOc1ccccc1N(CC)C(=O)Nc1cn(C)c(=O)c2ccccc12	-2.53% (inactive)	–
Cc1oc(C)c2c(=O)cc(-c3ccc4c(c3)OCO4)cc(OC(=O)c3ccc(Cl)cc3)c12	59.8% (inactive)	–
COc1ccc(C)cc1S(=O)(=O)N1CCN(S(=O)(=O)c2cc(C(=O)O)ccc2C)CC1	–	6.31 µM (active)
Cc1ccc(-n2nc(CO)c(C(=O)NCCc3ccccc3)n2)cc1	0% (inactive)	–
CCOC(=O)c1ccccc1NC(=O)c1nn(-c2ccc(OC)c(Cl)c2)c(=O)c2c1c1ccccc1n2C	-24.8% (inactive)	–
O=C(CCc1ccc(O)cc1)NN=Cc1cc(Br)ccc1O	-15.4% (inactive)	–
Cc1ccc(S(=O)(=O)/N=C(\N)c2ccc(F)cc2)cc1	13.6% (inactive)	–
CCOC(=O)Nc1ccc2c(c1)N(C(=O)CCN1CCN(CCO)CC1)c1ccccc1CC2	-2.31% (inactive)	–
CC(=O)Nc1cnc(-c2ccc(O)cc2C)cn1	22.5% (inactive)	–
COc1ccccc1-c1ccnc2[nH]n(-c3ccccc3)c(=O)c12	12.7% (inactive)	–
Cc1cc(C(=O)Nc2cccc(C(F)(F)F)c2)c2c(C)nn(-c3cccc(F)c3)c2n1	–	7.08 µM (active)
ClC/C=C/C[n+]1ccccc1Cl	-3.54% (inactive)	–
CC(C)N1CCC(=NNc2ccc([N+](=O)[O-])cc2S(=O)(=O)N2CCOCC2)CC1	–	11.2 µM (active)
Cc1ccc(C(=O)Nc2c(C(=O)NC(C)(C)C)oc3ccccc23)cc1	-5.94% (inactive)	–
COc1ccc(CN2CCCC(N3CCc4ccccc4C3)C2)c(O)c1 (stereo unspecified)	-14.6% (inactive)	–
Cc1cccc(NC(=O)Cn2cc(S(=O)(=O)Cc3ccccc3Cl)c3ccccc32)c1	0% (inactive)	–
O=C(Nc1ncccc1O)c1ccc(C(=O)c2ccccc2)cc1	-26.3% (inactive)	–
Cc1ccc(NC(=O)CCNC(=O)c2ccc([N+](=O)[O-])cc2)cc1S(=O)(=O)N1CCOCC1	1.06% (inactive)	–
COc1ccc(CNC(=O)Cn2nnc(-c3ccccc3F)n2)cc1	-2.89% (inactive)	–
CCCCNC(=O)c1ccc2c(c1)NC(=O)C(C(C)C)N2 (stereo unspecified)	-9.16% (inactive)	–
CCOC(=O)C1=CC[C@@H](c2ccccc2)N(S(=O)(=O)c2ccc(C)cc2)[C@H]1c1cccc(OC)c1	-9.22% (inactive)	–
